TGFb inhibitor: qHTS for Inhibitors of TGF-b; HepG2 CAGA-GFP TGF-b/SMAD3 reporter, GFP fluorescence, 18 h; TGF-beta stimulated, 500 pg/mL final; Potency, µM (highest dose often 46.1 µM), inactives show at the top dose activity, negative = inhibition, usual class: inhibitors; 410,000 compounds, 1.2% hits; further: on the % scale 0 is the no-effect control and ±100 the full control effect; nearly all actives have a fitted effect of over 65% in size
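Using HEPG2 CAGA-GFP reporter cells at 1000 cells/well, we pinned test compounds, stimulated with recombinant TGF-beta (500 pg/mL final) and measured total well GFP after 18 h.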
HepG2 viability: qHTS for Inhibitors of TGF-b: Cytotox Counterscreen. HepG2 CAGA-GFP viability, ATP luminescence, 18 h. Potency, µM (titrated, usually from 46.1 µM), for the others: top-dose activity change, negative = cytotoxicity, actives largely listed as cytotoxic. 410,000 compounds, 0.76% hits. AID 588856, 2011
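HepG2 CAGA-GFP cells (1000/well, DMEM with 1% FBS) received compound, then TGF-beta at 500 pg/mL final, and were incubated 18 hours at 37 degrees C. Viability was read by CellTiter-Glo luminescence. Media-only wells were set as complete cell-killing and DMSO as no toxicity.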
ATXN viability: Viability Counterscreen for Primary qHTS for Inhibitors of ATXN expression. S2 cells (HEK-293 line with an ATXN2-luciferase reporter) viability, CellTiter-Fluor protease fluorescence, 24 h. Potency, µM (doses to about 56.7 µM), hits mostly cytotoxic. 400,000 compounds, 0.49% hits; further: nearly all actives have a fitted effect of over 40% in size
ATXN2 expr inh: Primary qHTS for Inhibitors of ATXN expression; HEK-293 ATXN2-luciferase reporter, luminescence, 24 h; Potency, µM (titrated, usually from 57 µM), inactives show top-dose activity change, negative = inhibition, usual class: inhibitors; 360,000 compounds, 0.72% hits; AID 1745845, 2022; further: on the % scale 0 is the no-effect control and ±100 the full control effect; nearly all actives have a fitted effect of over 55% in size
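qHTS (up to 57 uM final) was run with 24 h compound exposure of reporter cells at 37 °C. Each well was multiplexed: SteadyGlo luminescence measured ATXN2-luciferase expression after a fluorogenic Gly-Phe-AFC viability readout (25 uM final).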
GLP-1R agonist: qHTS of GLP-1 Receptor Agonists; 380,000 compounds, 0.007% hits; Glucagon-like peptide 1 receptor (Homo sapiens), P43220; AID 624172, 2012; HEK293 GLP-1R CRE-luciferase, luminescence, 4-6 h; cells express a hypersensitive GLP-1R form; Potency, µM (titrated, usually from 45.6 µM), inactives show at the top dose activation, actives largely listed as activators; further: % of control where 0% means no effect
Target sequence (P43220 whole entry, looked up): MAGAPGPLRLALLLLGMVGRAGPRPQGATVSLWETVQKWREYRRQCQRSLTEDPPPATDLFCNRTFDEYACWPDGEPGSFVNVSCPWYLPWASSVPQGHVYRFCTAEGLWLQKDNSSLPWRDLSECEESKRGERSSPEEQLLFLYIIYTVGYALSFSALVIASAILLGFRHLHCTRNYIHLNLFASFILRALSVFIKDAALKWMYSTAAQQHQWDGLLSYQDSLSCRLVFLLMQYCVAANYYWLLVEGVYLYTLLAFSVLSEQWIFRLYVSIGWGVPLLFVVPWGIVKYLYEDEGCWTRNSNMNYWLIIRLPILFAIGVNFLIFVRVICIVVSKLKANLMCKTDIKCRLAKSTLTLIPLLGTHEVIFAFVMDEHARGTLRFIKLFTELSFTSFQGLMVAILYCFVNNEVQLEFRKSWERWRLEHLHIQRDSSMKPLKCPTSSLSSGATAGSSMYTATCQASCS
GLP-1R inv ag: qHTS of GLP-1 Receptor Inverse Agonists (Inhibition Mode). Glucagon-like peptide 1 receptor (Homo sapiens), P43220. HEK293 GLP-1R CRE-luciferase, luminescence, 24 h; GLP-1R form is constitutively active. Potency, µM (top dose mostly 38.3 µM), for inactives: at the top dose activity change, negative = inhibition, actives largely listed as inhibitors. 410,000 compounds, 1.6% hits. AID 624417, 2012; further: on the % scale 0 is the no-effect control and ±100 the full control effect; nearly all actives have a fitted effect of over 55% in size
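Assay principle: reduced luminescence from a cAMP-responsive reporter in HEK293 cells co-expressing a constitutively active GLP-1R. Conditions: 24 hr compound incubation, 37 deg C, 5% CO2.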
Active calls of the source: *; i = inactive; u = inconclusive; x = no result given; [ ] = dose if it differs, or a comment. A selection: hits, their analogues and other compounds. The true share with any hit is near 3.7%. The call rests on the fitted dose curve; in most records, active means well fitted curve in the direction sought with a large enough effect; inconclusive means small, poorly fitted or top-dose-only effect, or another doubt; inactive means no such curve, though single readings can be large; an effect the other way counts as inactive or inconclusive. Potency means the concentration at half of the fitted maximal effect.

SMILES	TGFb inhibitor	HepG2 viability	ATXN viability	ATXN2 expr inh	GLP-1R agonist	GLP-1R inv ag
C=CCN=C1NN=C(c2cc(C)n(CC=C)c2C)CS1	-19%	-14%	i	27µM*	0%	u
CC(C)(C)CC(C)(C)c1cc(Cc2cc(C(C)(C)CC(C)(C)C)cc(-n3nc4ccccc4n3)c2O)c(O)c(-n2nc3ccccc3n2)c1	x	x	x	x	2%	x
C=C(C)CCC(C)N1CCC(n2nccc2NC(=O)CCOc2ccccc2)CC1 (stereo not given)	-4%	20%	i	-10%	7%	5µM*
Nc1nc(Cl)nc2c1ncn2C1CC(O)C(CO)O1 (stereo not given)	u	-56%	i	1.8µM*	19%	5.6µM*
COc1cc(O)oc1C=Nc1ccc(Cl)cc1	-7%	5%	i	-4%	-2%	1%
CCOc1ccc(NC(=O)c2c(NC(=O)CNCCN3CCOCC3)sc3c2CCC3)cc1	u	-34%	u	u	-2%	2.5µM*
O=C(Cc1cn(Cc2cccc(Cl)c2)c2ccccc12)N1CCCCCC1	u	-9%	i	-23%	1%	10µM*
CC(=O)Nc1cccc(-c2ccnc3c2CC(C)(C(=O)Nc2cccc(C(F)(F)F)c2)O3)c1 (stereo not given)	u	-68%	u	u	2%	11µM*
C[C@@H]1C[C@H](OC(=O)[C@@H](O)c2ccccc2)CC(C)(C)N1C	x	x	x	x	6%[19.8 µM]	x
Fc1ccc(C2=NN(c3ccccc3)C(c3ccco3)C2)cc1 (stereo not given)	u	-37%	i	-34%	0%	u
COc1ccc(Nc2nc(N)c(C(=O)c3ccc(OC)cc3)s2)cc1	13µM*	-153%	u	u	27%	u
C=C1NN(Cc2ccc(OC)cc2)C(=O)N1c1ccccc1	0%	-2%	x	x	x	x
COc1cc(NC(=O)c2cc3c(=O)oc4ccc(C)cc4c3s2)cc(OC)c1OC	-14%	1%	i	6%	-1%	3%
CCC(C(=O)Nc1ccc(C)c(Cl)c1)n1c(=O)c(-c2ccccc2NC(C)=O)nc2ccccc21 (stereo not given)	13µM*	-9%	u	u	x	u
COc1ccc(Nc2c(-c3cccc(O)c3)nc3cnccn23)cc1	6.3µM*	-10%	i	6%	1%	14%
COC(=O)CN1C(=O)CSc2ccc(S(=O)(=O)Nc3ccc(C(C)=O)cc3)cc21	-20%	-20%	x	x	x	8%
CCOC(=O)N(C)c1c(CC)nc2c(OCc3ccc(F)cc3)cccn12	-11%	2%	i	-29%	10%	4%
CCC(=O)C1=C(c2ccccc2)N(C(=O)CC)n2c(nnc2-c2ccccc2)S1	-2%	-2%	x	x	x	5%
C/C(=N\NC(=O)c1cc(C2CC2)nc2ccccc12)c1ccc(O)cc1O	u	-17%	u	2.5µM*	-6%	u
Cc1cccc(C)c1-c1ccc(CN2C(CC(C)C)C(=O)N(Cc3cn(CC4CCCCC4)nn3)CCS2(=O)=O)cc1 (stereo not given)	u	11µM*	35µM*	u	1%	u
O=[N+]([O-])c1cccc(S(=O)(=O)N2CCN(c3nc(-c4cccs4)nc4ccccc34)CC2)c1	4%	11%	x	x	x	x
CC(C)(Cc1ccc(O)cc1)NC(=O)SCc1ccccc1	u	-4%	i	-3%	13%	13µM*
CN(CCOCCOc1ccc2ccccc2c1)Cc1ccccc1	u	-36%	i	-11%	1%	u
Cn1cnnc1SC(C(=O)Nc1ccc(F)cc1)c1ccccc1 (stereo not given)	24%	10%	i	-6%	-7%	0%
COc1ccc(Br)cc1CN1C(=O)c2ccccc2C1C(=O)NC1CCCCCC1 (stereo not given)	-15%	13%	i	-6%	x	9%
SMILES	TGFb inhibitor	HepG2 viability	ATXN viability	ATXN2 expr inh	GLP-1R agonist	GLP-1R inv ag
CC(=O)NC(c1cccc([N+](=O)[O-])c1)c1ccc2cccnc2c1O (stereo not given)	u	-20%	u	3.2µM*	3%	u
CCCCCCN1C[C@H](n2cc(-c3ccc(F)cc3)nn2)[C@@H](O)C[C@@H]1c1ccc(C)cc1	u	11µM*	x	u	-1%	-10%
COc1ccc(C2=C(C(C)=O)Sc3nnc(-c4ccccc4)n3N2C(C)=O)cc1	4%	-20%	x	x	x	16%
CC[C@@]1(O)C(=O)OCc2c1cc1n(c2=O)Cc2cc3cc(O)ccc3nc2-1	x	x	x	0.038µM*	x	x
Cc1c(Cl)sn(-c2ccc(Cl)cc2)c1=O	u	-140%	30µM*	8.9µM*	8%	u
COc1cc(N(C)C)c(OC)cc1C=C1C=CC=C1	u	-34%	x	x	x	x
COc1ccc(-c2cc(C(F)(F)F)nc(S(=O)(=O)CCCC(=O)Nc3cccc(O)c3)n2)cc1OC	3.5µM*	5.6µM*	x	-98%	-4%	u
c1ncc2snnc2n1	0%	-5%	x	x	x	x
O=C(NCC1CCN(Cc2ccc(F)cc2)CC1)c1cc2ccc3cccnc3c2[nH]1	16µM*	18µM*	x	x	x	u
O=C(c1ccco1)N1CCN(C/C=C/c2ccccc2)CC1	13%	-37%	i	-3%	6%	10%
CCC1CCCCN1S(=O)(=O)c1ccc(NC(=O)c2ccncc2)cc1 (stereo not given)	u	-19%	u	-32%	-1%	-28%

Source: PubChem
